From PubChem BioAssay (Tox21) come the findings set out here.

SMILES strings stand for the structures. Inconclusive results are not listed. Values without a mark were called inactive. The source made the active and inactive calls. Calls follow the shape of the dose curve; as a rule, active = well fitted curve in the direction sought with a large enough effect in the repeat runs; inconclusive = weak or mixed curves; inactive = no such curve, though single readings can be large; an effect the other way counts as inactive or inconclusive.

The nature of assay [1]: qHTS assay to identify small molecule agonists of the RXR signaling pathway - cell viability counter screen (AID 1159529). Also: series mostly up to about 77 µM; nearly all actives have a fitted effect of over 50% in size. The method, boiled down: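 Cell viability is measured by CellTiter-Glo luminescence, 30 min at room temperature, in wells already read for beta-lactamase. Engineered HEK 293T cells (RXR-alpha-UAS-bla) are dosed 16 hr at 37 C. Tetraoctyl ammonium bromide serves as positive control.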

Assay [2] can be described thus: qHTS assay to identify small molecule antagonists of the retinoid acid receptor (RAR) signaling pathway - cell viability counter screen (AID 1159551). Also: nearly all actives have a fitted effect of over 35% in size. The essentials:
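Viability of C3RL4 cells is quantified from ATP by luminescence after 6 h treatment at 37 C with compounds and 1 uM retinol.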

Assay [3] in a line: qHTS assay to identify small molecule antagonists of the retinoic acid receptor (RAR) signaling pathway (AID 1159552; also: nearly all actives have a fitted effect of over 50% in size). The method, boiled down:
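Quantitative HTS in C3RL4 RARE-luciferase reporter cells. Compounds were added with 1 uM (final) retinol; luminescence was read after 6 hr.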

A short description of assay [4]: qHTS assay to identify small molecule agonists of the retinoic acid receptor (RAR) signaling pathway (AID 1159553). Also: potency is read from the fitted curve at half-maximal effect. The essentials:
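Compounds dissolved in DMSO were pinned onto C3RL4 cells seeded the previous day, and plates were held 6 hr at 37 C. RARE-driven luciferase output was then read by luminescence.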

The nature of assay [5]: qHTS assay to identify small molecule antagonists of the estrogen related receptor signaling pathway with the pleiotropic PPARgamma coactivator (PGC) cell viability counter screen (AID 1224822;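 also: series mostly up to about 46 µM; viability read after 17.5 h compound exposure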). The method, boiled down: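 Viable cell signal (CellTiter-Fluor, 30 min, 37 C/5% CO2) was measured in PGC/ERR cells after a 17.5 h compound incubation.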
The nature of assay [6]: qHTS assay to identify small molecule antagonists of the estrogen related receptor (ERR) signaling pathway from Tox21 library - cell viability counter screen (AID 1224834). Also: nearly all actives have a fitted effect of over 30% in size. Also: potency is read from the fitted curve at half-maximal effect. The essentials:
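In this quantitative HTS format, ERR cells receive compounds in DMSO and are incubated for 17.5 h at 37 C. Live-cell protease activity is then detected with CellTiter-Fluor.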

Assay [7] is described as follows: qHTS assay to identify small molecule agonists of the estrogen related receptor (ERR) signaling pathway (AID 1224820). The method, boiled down: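 Luminescence readout (One-Glo, 30 min RT) from NTP-supplied ERR cell line exposed to compounds for 18 h at 37 C. Cells seeded 2,000 per well and pre-incubated 6 h before pin-tool compound transfer.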
Assay [8] can be described thus: qHTS assay to identify small molecule agonists of the estrogen related receptor signaling pathway with the pleiotropic PPARgamma coactivator (PGC) (AID 1224823). The essentials: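 Luminescence readout (One-Glo, 30 min RT) from PGC/ERR cell line treated 18 h at 37 C with pin-tool-delivered DMSO compound solutions; cells plated 6 h before dosing. Quantitative HTS format.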
% is scaled to controls: 0 for no effect and ±100 for the full control effect.

Take `O=C(c1ccccc1)c1ccc2n1CCC2C(=O)O` (stereo not drawn): the Potency entry in assay [1], in assay [2], in assay [3] and in assay [6] was “inactive” in each case. For the same compound, the Potency in assay [4] is 13.3 µM (active). The result in assay [5] was inactive.
For the compound `CN1CCN(C2=Nc3cc(Cl)ccc3Nc3ccccc32)CC1`, the Potency result in assay [1], in assay [2], in assay [3] and in assay [4] was “inactive” throughout. Moreover, the Potency in assay [6] was 26.6 µM (active).
On to `CN(c1nccc(=O)[nH]1)C1CCN(c2nc3ccccc3n2Cc2ccc(F)cc2)CC1`, for which the Potency entry in assay [1], in assay [2], in assay [3], in assay [4] and in assay [6] was “inactive” throughout.
Consider `O=C(Nc1ccccc1)OCC(CN1CCCCC1)OC(=O)Nc1ccccc1` (stereo not drawn), for which the Potency result in assay [1], in assay [2], in assay [3], in assay [4] and in assay [6] was “inactive” each time.
In the case of `Cn1c(N)nc2nc[nH]c2c1=O`, the Potency entry in assay [1], in assay [2], in assay [3], in assay [4] and in assay [6] was “inactive” each time.
Consider `CC(C)NCC(O)COc1ccc(CC(N)=O)cc1` (stereo not drawn), for which the Potency entry in assay [1], in assay [2], in assay [4] and in assay [6] was “inactive” throughout. Besides, the compound was called inactive in assay [5].
For `N#Cc1c(F)cccc1F`, the Potency result in assay [1], in assay [2], in assay [3] and in assay [6] was “inactive” throughout.
With `CCOc1nc2cccc(C(=O)O)c2n1Cc1ccc(-c2ccccc2-c2nn[nH]n2)cc1`, the Potency entry in assay [1], in assay [2], in assay [3], in assay [4] and in assay [6] was “inactive” in each case.
On to `CCCC(=O)OCC`, for which the Potency result in assay [1], in assay [2], in assay [3] and in assay [6] was “inactive” throughout.
For `CCN(CCO)CCCC(C)Nc1ccnc2cc(Cl)ccc12` (stereo not drawn), the values for the activity change, negative = cytotoxicity in assay [1] and in assay [2] were -6.26% [at 6.97 µM] and 0.797% [at 8.39 µM], respectively. The activity, negative = inhibition in assay [3] is -1.6% [at 8.39 µM]. For the same compound, the viability change, negative = cytotoxic in assay [6] was -2.66% [at 8.39 µM].
In the case of `CCOc1ccc(NC(=O)CC(C)=O)cc1`, the Potency result in assay [1], in assay [2], in assay [3] and in assay [6] was “inactive” in each case.
Take `CC(C)(C)c1cc(CCC(=O)OCC(COC(=O)CCc2cc(C(C)(C)C)c(O)c(C(C)(C)C)c2)(COC(=O)CCc2cc(C(C)(C)C)c(O)c(C(C)(C)C)c2)COC(=O)CCc2cc(C(C)(C)C)c(O)c(C(C)(C)C)c2)cc(C(C)(C)C)c1O`: the Potency result in assay [1], in assay [2], in assay [3], in assay [4] and in assay [6] was “inactive” each time.
Regarding `O=C(O)C(c1ccc(Cl)cc1)c1ccc(Cl)cc1`, the Potency entry in assay [1], in assay [2], in assay [3], in assay [4] and in assay [6] was “inactive” each time.
Turning to `N[C@H]1C(O)O[C@H](CO)[C@H](O)[C@@H]1O` (stereo partly drawn), the Potency entry in assay [1], in assay [2], in assay [3] and in assay [6] was “inactive” throughout.
For `CCOC(=O)CC(=O)c1cc(F)c(Cl)nc1Cl`, the Potency result in assay [1], in assay [2], in assay [3] and in assay [6] was “inactive” in each case.
For the compound `C=Cc1c(C)c2cc3[nH]c(cc4nc(cc5nc(cc1[nH]2)C(C)=C5CCC(=O)O)C(CCC(=O)O)=C4C)c(C)c3C=C`, the Potency entry in assay [1], in assay [2] and in assay [3] was “inactive” throughout. In addition, the result in assay [7] and in assay [8] was inactive. The Potency in assay [6] is 23.7 µM (active).
For the compound `CCCCC(CC)(CO)CO`, the Potency result in assay [1], in assay [2], in assay [3] and in assay [6] was “inactive” each time.
`O=C(O)COC(=O)Cc1ccccc1Nc1c(Cl)cccc1Cl`: the Potency entry in assay [1], in assay [2], in assay [3] and in assay [6] was “inactive” in each case.
With `CCN(CC)CCc1nc(-c2ccccc2)no1`, the Potency result in assay [1], in assay [2], in assay [3] and in assay [6] was “inactive” throughout.
For the compound `C=C(C)C(=O)OC(C)C`, the Potency result in assay [1], in assay [2], in assay [3] and in assay [6] was “inactive” throughout.
Consider `COc1ccc(C(C)=O)cc1`, for which the Potency entry in assay [1], in assay [2], in assay [3], in assay [4] and in assay [6] was “inactive” each time.
Consider `CC(CN)CCCN` (stereo not drawn), for which the Potency result in assay [1], in assay [2], in assay [3] and in assay [6] was “inactive” each time.
Turning to `C=CC(C)(CCC=C(C)C)OC(=O)c1ccccc1` (stereo not drawn), the Potency entry in assay [1], in assay [2], in assay [3], in assay [4] and in assay [6] was “inactive” each time.
For `CC(C)CCCCCCOC(=O)c1ccc(C(=O)OCCCCCCC(C)C)c(C(=O)OCCCCCCC(C)C)c1`, the Potency entry in assay [1], in assay [2], in assay [3], in assay [4] and in assay [6] was “inactive” in each case.
Take `CC(C)c1cccc(C(C)C)c1NC(=O)NS(=O)(=O)c1cc(C(C)(C)O)co1`: the Potency entry in assay [1], in assay [2], in assay [3] and in assay [6] was “inactive” each time.
In the case of `OCCC1CCCCN1` (stereo not drawn), the Potency entry in assay [1], in assay [2], in assay [3] and in assay [6] was “inactive” in each case.
Regarding `CCCCCCCCCC(=O)OCC`, the Potency entry in assay [1], in assay [2], in assay [3] and in assay [6] was “inactive” throughout.
`CC(=O)OCCc1ccccc1`: the Potency entry in assay [1], in assay [2], in assay [3] and in assay [6] was “inactive” throughout.
As for `CC(C)CCCC(C)CCO` (stereo not drawn), the Potency entry in assay [1], in assay [2], in assay [3] and in assay [6] was “inactive” each time.
`CCCCCCOC(=O)CCC`: the Potency result in assay [1], in assay [2], in assay [3], in assay [4] and in assay [6] was “inactive” each time.
For `Cc1cccc(C(C)(C)C)c1O`, the Potency result in assay [1], in assay [2], in assay [3] and in assay [6] was “inactive” in each case.
As for `CCCCCC(CO)CCC` (stereo not drawn), the Potency entry in assay [1], in assay [2], in assay [3], in assay [4] and in assay [6] was “inactive” each time.
Regarding `O=CNc1ccccc1`, the Potency result in assay [1], in assay [2], in assay [3] and in assay [6] was “inactive” each time.
Take `CC(=O)NCCCS(=O)(=O)O`: the Potency entry in assay [1], in assay [2], in assay [3] and in assay [6] was “inactive” in each case.
Consider `CCOc1cc(OCC)c(C(=O)CCC(=O)O)cc1OCC`, for which the Potency result in assay [1], in assay [2], in assay [3], in assay [4] and in assay [6] was “inactive” throughout.
